# In the library only some 6.2% were active in any assay of this set; here they are far more common.
# KB-3-1 cytotox = kills parental KB-3-1 adenocarcinoma cells; KB-3-1 viability, CellTiter-Glo ATP luminescence, 72 h; Potency, µM (doses to about 46.1 µM), usual class: cytotoxic; 400,000 tested, 1.4% active; AID 1347075; further: on the % scale 0 is the no-effect control and ±100 the full control effect; nearly all actives have a fitted effect of over 60% in size
#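 Parental KB-3-1 adenocarcinoma cells in phenol-red-free DMEM with 10% FBS were pin-treated with compounds at several concentrations, incubated 72 h at 37 °C, and viability read by CellTiter-Glo luminescence; concentration-effect curves were fitted after normalization.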
# S2 tox = reduces viability in counter-screen for ATXN expression inhibitors; S2 cells (HEK-293 line with an ATXN2-luciferase reporter) viability, CellTiter-Fluor protease fluorescence, 24 h; 400,000 tested, 0.49% active; Potency, µM (doses to about 56.7 µM), hits mostly cytotoxic; AID 651635; further: nearly all actives have a fitted effect of over 40% in size
# ATXN2 expr inh = ATXN2 expression inhibition | HEK-293 ATXN2-luciferase reporter, luminescence, 24 h | Potency, µM (doses to about 57 µM), for the others: top-dose activity change, negative = inhibition, usual class: inhibitors | 360,000 tested, 0.72% active | AID 1745845; further: on the % scale 0 is the no-effect control and ±100 the full control effect; nearly all actives have a fitted effect of over 55% in size
#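 qHTS (up to 57 uM final) was run with 24 h compound exposure of reporter cells at 37 °C. Each well was multiplexed: SteadyGlo luminescence measured ATXN2-luciferase expression after a fluorogenic Gly-Phe-AFC viability readout (25 uM final).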
# HT1080-NT tox = kills 2HG-producing HT-1080-NT fibrosarcoma cells | HT-1080-NT fibrosarcoma viability, CellTiter-Glo ATP luminescence, 48 h | 360,000 tested, 1.6% active | AID 686970 | Potency, µM (titrated, usually from 46.1 µM), for the others: top-dose activity, negative = less viability, actives largely listed as cytotoxic;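 further: NT is the 2HG producing partner of a matched IDH1 knockdown line; 0% = DMSO-treated cells and -100% = media-only wells without cells; nearly all actives have a fitted effect of over 55% in size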
#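 Fibrosarcoma NT cells, 750 per well in 5% FBS RPMI, were exposed to compound for 48 hours. Viability: CellTiter-Glo luminescence.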
# HT1080 IDH1KD tx = HT-1080 IDH1 knockdown cell toxicity (counter line); HT-1080 IDH1 knockdown viability, ATP luminescence, 48 h; Potency, µM (top dose mostly 46.1 µM), inactives show at the highest dose activity, negative = toxicity, most hits filed as cytotoxic; AID 686971; 360,000 tested, 2% active;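 further: 0% = DMSO wells and -100% = cell-free medium wells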
#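 After a 2 h attachment period, IDH1KD HT-1080 cells took pin-transferred compound for 48 h at 37 °C; ATP-based luminescence after 10 min room-temperature reagent incubation reported viability.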
# KB-V1 cytotox = kills drug-selected multidrug resistant KB-V1 cells. KB-V1 MDR cells viability, CellTiter-Glo, 72 h. Potency, µM (doses to about 46.1 µM), usual class: cytotoxic. 400,000 tested, 3.4% active; further: on the % scale 0 is the no-effect control and ±100 the full control effect; nearly all actives have a fitted effect of over 60% in size
#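 qHTS viability screen in drug-selected KB-V1 MDR cells: 72 h compound treatment at 37 degrees C, ATP luminescence end point.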
# An asterisk follows results filed as active; i = inactive; ? = inconclusive; . = no result shown; ! = not active in a repeat; [ ] = another dose, or the depositor's remark. The call rests on the fitted dose curve; in most records, active means well fitted curve in the direction sought with a large enough effect; inconclusive means small, poorly fitted or top-dose-only effect, or another doubt; inactive means no such curve, though single readings can be large; an effect the other way counts as inactive or inconclusive. Potency means the concentration at half of the fitted maximal effect.
SMILES,KB-3-1 cytotox,S2 tox,ATXN2 expr inh,HT1080-NT tox,HT1080 IDH1KD tx,KB-V1 cytotox
COc1ccc(N(C)C(=O)c2ccc3nc(-c4ccccc4)c(-c4ccccc4)nc3c2)cc1,?,i,-5.5%,-23.7%,-18.7%,20.6µM*
COc1ccccc1NC(=O)c1cccc(S(=O)(=O)N2CCN(Cc3ccccc3)CC2)c1,i,i,-6.7%,-2.1%,-1.3%,i
CC(=O)Nc1cc(-c2ccc(N(C)C)cc2)cn2c(-c3ccc(F)cc3)cnc12,i,?,?,?,?,i
C/C(=N\NC(=O)C1CC1c1ccccc1)c1ccc(C)s1 (centres undefined),i,i,-7.0%,-15.7%,-15.4%,i
Cc1ccc(NC(=O)c2cccc(N3C(=O)C4C5CCC(C5)C4C3=O)c2)c(C)c1 (centres undefined),i,?,3.8%,0.7%,16.5%,4.11µM*
CCOc1cc(/C=N/NC(=O)c2ccc(CN3CCOCC3)cc2)ccc1OC,i,i,-0.4%,0.4%,-4.6%,i
CCc1ccc(NC(=O)c2sc3nc(C)c(Cl)c(C)c3c2N)cc1,i,i,34.4%,.,.,i
O=C(NCC1OCCc2ccccc21)c1ccc(NC(=O)c2cccc(Br)c2)cc1 (centres undefined),i,?,-17.2%,2.3%,3.0%,2.59µM*
c1ccc(Nc2nc(Nc3ccccc3)nc(N3CCNCC3)n2)cc1,i,i,?,23.1µM*,?,?
COc1ccc(OC)c(COC(=O)c2cc([N+](=O)[O-])ccc2N2CCOCC2)c1,5.17µM*,i,-31.3%,?,?,?
CCC(C)(C)C1CCC2(CC1)NC(=S)N(c1ccccc1)N2 (centres undefined),?,i,.,?,18.4µM*,i
CN=C1SC(CC(=O)Nc2sc(C)c(C)c2C(=O)OC)C(=O)N1C (centres undefined),i,i,-19.7%,7.6%,-5.3%,?
CNC(=O)C1(C)Cc2c(-c3ccc4c(c3)OCO4)ccnc2O1 (centres undefined),i,i,3.4%,18.7%,6.4%,i
COc1ccc(-c2ccc(CCC(=O)O)n2-c2cc(OC)ccc2OC)cc1,?,i,.,23.1µM*,?,?
CC(=O)c1c(C)nn(CC(O)COc2ccc3ccccc3c2)c1C (centres undefined),i,i,-21.7%,0.3%,-10.8%,7.31µM*
Cc1ccccc1CN1CCC(CNc2ncnc3onc(-c4ccc(F)cc4)c23)CC1,?,i,1.4%,.,.,i
Cc1noc(C)c1CC(=O)N1CCOc2c(cc(-c3nc4ccccc4s3)cc2OC2CCOC2)C1 (centres undefined),.,i,.,.,.,.
Cc1ccc(NC(=O)N2CCN(C(=O)c3ccco3)CC2)cc1Cl,i,i,5.7%,0.4%,-0.1%,?
O=C1OC2(c3ccccc31)c1cc(I)c(O)c(I)c1Oc1c2cc(I)c(O)c1I,.,35.5µM*,-7.3%,.,.,.
O=C(CC(=O)c1ccccn1)c1ccccc1,?,i,26.9%,-9.6%,?,13µM*
O=C(CN1CCN(S(=O)(=O)c2ccccc2)CC1)Nc1ccccc1C(=O)NC1CC1,i,i,-1.1%,6.3%,13.5%,6.51µM*
CN1/C(=C\C(=O)CSc2cccc[n+]2[O-])C(C)(C)c2ccccc21,i,i,-3.5%,-0.3%,-10.4%,i
CCOC(=O)c1cccc(NC(=O)c2cc(CN3CCOCC3)on2)c1,i,i,2.9%,.,.,i
CC1CCN(CCOc2ccccc2-c2ccccc2)CC1,i,i,-15.2%,-7.7%,-0.1%,i
O=C1[C@H](Cc2ccccc2)NCCCC[C@@H](c2ccc(Cl)cc2)N1Cc1ccccc1,?,?,?,?,?,23.1µM*!
SMILES,KB-3-1 cytotox,S2 tox,ATXN2 expr inh,HT1080-NT tox,HT1080 IDH1KD tx,KB-V1 cytotox
Cc1cccc(N2CCN(C(=O)CCCCCn3c(=S)[nH]c4ccc(N5CCOCC5)cc4c3=O)CC2)c1C,i,i,.,5.6%,0.0%,i
c1cc2cc(CNc3nc(NCC4CC4)nc4ccsc34)ccc2o1,i,.,?,?,13µM*,?
COc1ccc(C(=O)c2ccc(OC)c(OC)c2)cc1OC,i,?,-8.4%,-0.4%,-7.1%,i
CCn1c2ccccc2c2cc(/C=N/O)ccc21,i,i,.,-9.8%,-6.4%,11.6µM*
Cc1cc(Cl)ccc1-c1cc2nc(NCCCN(C)C)n(C)c(=O)c2s1,i,?,31.6µM*,18.4µM*,18.4µM*,i
O=C(Nc1ccc([N+](=O)[O-])cc1)OC1CCS(=O)(=O)C1 (centres undefined),i,i,-4.7%,8.4%,5.0%,i
CCOc1ccc(-n2c(C)cc(C(=O)CCl)c2C)cc1,4.61µM*,.,23.8µM*,7.31µM*,8.2µM*,?
Clc1cccc(-c2nnnn2Cc2cccnc2)c1Cl,.,.,-4.4%,.,.,.
COc1cc2cc(OC(C)=O)c3cc4c(cc3c2c(OC)c1OC)OCO4,i,i,8.8%,15.0%,22.2%,i
CCOc1ccc(CCNC(=O)c2cc3sccc3n2C)cc1OCC,i,?,-20.3%,0.5%,-1.6%,8.2µM*
CC(=O)c1ccc(-c2cc(F)cc3c2OC(CNC(=O)c2ccc[n+]([O-])c2)C3)s1 (centres undefined),.,i,.,.,.,.
CCOc1ccc(C2c3[nH]c4ccccc4c3CCN2C(=O)Cc2cccc(OCC)c2OCC)cc1 (centres undefined),i,.,.,.,.,i
Cc1cc(C)c2c(C)nn(C3CCCCC3)c2n1,i,i,3.0%,-3.0%[9.24 µM],0.7%,i
O=c1c(Cl)c(Nc2cccc(Cl)c2)cnn1-c1nc2ccccc2s1,?,i,65.8%,-5.1%,5.0%,i
CC(=O)c1c(C)[nH]c(C(=O)OCC(=O)Nc2ccc(Cl)cc2[N+](=O)[O-])c1C,i,i,-15.7%,18.4µM*,-27.4%,?
CCc1ccc(CNC(=O)CCCN2C(=O)c3cccnc3Oc3ccc(Cl)cc32)cc1,i,.,.,.,.,i
Cc1sc2ncnc(NCCN3CCOCC3)c2c1C,i,i,-14.6%,-17.9%,-22.5%,16.4µM*
COc1cccc(NC(=O)CCN2CCN(CCO)CC2)c1,i,i,-9.6%,.,.,i
O=[N+]([O-])c1c(NCCCO)cc(SCc2ccco2)c2nonc12,i,.,0.0%,-25.4%,?,i
CCC1(C2CCN(C(=O)c3cc(F)ccc3F)CC2)NC(=O)N(CCc2scnc2C)C1=O (centres undefined),.,i,.,.,.,.
O=[N+]([O-])c1ccc(S(=O)(=O)N/N=C/c2ccsc2)cc1,i,i,3.0%,-3.5%,-1.4%,i
COCCOC(=O)c1c(C)oc2ccc(NS(=O)(=O)c3ccc(C)cc3)cc12,i,i,.,19.2%,-7.3%,8.2µM*

# Compound activity as filed in PubChem.
